The term AC50 denotes the midpoint of the concentration-response curve, whichever way the signal moves.

Results filed as inconclusive are left out. Active and inactive are the calls of the source. Rule for the calls: active = hit-call score of the fitted dose curve at least 0.9, where 1 is the maximum; inconclusive = response in the unintended direction; inactive = score below 0.9.

Chain of Estrogen receptor (Homo sapiens) (P03372 whole entry, looked up, the tested form may be a part): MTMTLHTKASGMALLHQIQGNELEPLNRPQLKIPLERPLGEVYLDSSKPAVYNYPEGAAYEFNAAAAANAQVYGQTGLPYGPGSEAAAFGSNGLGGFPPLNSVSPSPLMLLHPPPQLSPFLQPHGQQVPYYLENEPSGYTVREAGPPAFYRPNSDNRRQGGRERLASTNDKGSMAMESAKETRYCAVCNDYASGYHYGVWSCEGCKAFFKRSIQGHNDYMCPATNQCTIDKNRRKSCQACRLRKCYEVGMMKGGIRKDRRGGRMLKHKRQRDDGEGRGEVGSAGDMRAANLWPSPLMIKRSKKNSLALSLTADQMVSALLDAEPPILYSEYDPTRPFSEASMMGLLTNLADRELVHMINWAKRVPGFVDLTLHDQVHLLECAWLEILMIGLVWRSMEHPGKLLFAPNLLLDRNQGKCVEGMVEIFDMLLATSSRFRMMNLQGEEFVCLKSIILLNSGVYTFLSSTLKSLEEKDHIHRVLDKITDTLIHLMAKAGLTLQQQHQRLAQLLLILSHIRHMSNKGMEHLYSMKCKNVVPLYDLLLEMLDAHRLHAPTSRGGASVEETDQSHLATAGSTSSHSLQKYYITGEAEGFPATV

In the experiment the target is Estrogen receptor (Homo sapiens) (UniProt P03372). Put plainly: ATG_ERa_TRANS: Attagene TRANS-FACTORIAL HepG2 Assay for human Estrogen Receptor alpha (ERa) (AID 2282970). The conditions noted are these: HepG2 Attagene TRANS ERa GAL4 reporter, mRNA. Here is the method:
ATG_TRANS is a cell-based, multiplexed-readout assay that uses HepG2, a human liver cell line, with measurements taken at 24 hours after chemical dosing in a 24-well plate.ATG_ERa_TRANS is one of 30 assay component(s) measured or calculated from the ATG_TRANS assay. It is designed to make measurements of mRNA induction, a form of inducible reporter, as detected with fluorescence intensity signals by Reverse transcription polymerase chain reaction (RT-PCR) and Capillary electrophoresis technology.Data from the assay component ATG_ERa_TRANS was analyzed into 1 assay endpoint. This assay endpoint, ATG_ERa_TRANS, was analyzed in the positive analysis fitting direction relative to DMSO as the negative control and baseline of activity. Using a type of inducible reporter, measures of mRNA for gain-of-signal activity can be used to understand the reporter gene at the transcription factor-level as they relate to the gene ESR1. Furthermore, this assay endpoint can be referred to as a primary readout, because this assay has produced multiple assay endpoints where this one serves a reporter gene function. To generalize the intended target to other relatable targets, this assay endpoint is annotated to the nuclear receptor intended target family, where the subfamily is steroidal.
Human liver HepG2 cells are transiently transfected with multiple reporter transcription units (MRTUs) in 6-well plates using FuGene 6 reagent (Roche; 3 ml FuGene/1 mg DNA). The MRTU constructs are regulated by a cis-regulating element (promoter). […] A major difference between the CIS and TRANS system is that in CIS activities of endogenous TFs are measured, whereas the TRANS assay evaluates changes in activities of exogenous, chimeric NR-Gal4 proteins. […] At the end of 24 hour incubation, total RNA was isolated using TriZol reagent (Invitrogen). The isolated RNA is then reverse-transcribed using oligo(dT) primer and Mo-MLV reverse transcriptase (Invitrogen) with DNAse I (Ambion) treatment for 30 min. The one-tenth of the produced cDNA was amplified by PCR using Taq DNA polymerase (Invitrogen) and two reporter sequence-specific primers. The PCR products were fluorescently labeled by primer extension with 6-arboxyfluorescein (6-FAM) 5'-labeled reporter sequence-specific primer (2 min at 95 C, 20 s at 68 C and 10 min at 72 C) and these products were digested with 5U of HpaI (New England Biolabs) for 2h at 37 C. […] The raw capillary electrophoresis data was processed using Attagraph software (Attagene).
Turning to `CC(=[OH+])/C=C(/C)[O-].CC(=[OH+])/C=C(/C)[O-].CC(=[OH+])/C=C(/C)[O-].[Fe]`, the molecule was called inactive.

As to `C[C@H]1CCCC(=O)CCC/C=C/c2cc(O)cc(O)c2C(=O)O1`, the AC50 was 0.00409 µM (active).

For the molecule `Oc1c(I)cc(I)cc1I`, the molecule was called inactive.

In the case of `CC(C)(C)c1cc(O)ccc1O`, the AC50 is 33.6 µM (active).

`CC(=O)c1cc(C(C)(C)C)cc2c1CCC2(C)C`: the molecule was classed as inactive.

Turning to `O=S(=O)(c1ccc(Cl)cc1)c1ccc(Cl)cc1`, the result was inactive.

Take `BrCCBr`: the AC50 was 27.5 µM (active).

Take `ClC1=C(Cl)[C@]2(Cl)[C@H]3[C@H]([C@H]4C=C[C@H]3C4)[C@@]1(Cl)C2(Cl)Cl`: the AC50 was 8.38 µM (active).

As to `CCC(C)c1cccc(C(C)CC)c1O` (stereo not given), the AC50 is 24.4 µM (active).

For `Cn1sc(Cl)cc1=O`, the molecule was called inactive.

Take `NNC(=S)NN`: the molecule was classed as inactive.

As to `COP(=O)(OC)O/C(=C\Cl)c1cc(Cl)c(Cl)cc1Cl`, the AC50 was 5.86 µM (active).

As for `ClCc1ccccn1`, the molecule was called inactive.

As to `Nc1ccc(-c2ccc(N)c(Cl)c2)cc1Cl`, the half-maximal activity concentration (AC50) is 2.04 µM (active).

Consider `C=CC#N`, for which the molecule was called inactive.

On to `Cc1ccc2ccccc2c1C`, for which the call was inactive.

Turning to `NC(=S)Nc1ccccc1`, the AC50 is 64.2 µM (active).

Turning to `C=C(C)C#N`, the molecule was classed as inactive.

For `CCSC(C)CC1CC(=O)C(C(CC)=NOC/C=C/Cl)=C(O)C1` (stereo not given), the call was inactive.

`CCCCCCCCC(=O)NCc1ccc(O)c(OC)c1`: the molecule was classed as inactive.

`CCN(CC)C(=O)Cl`: the AC50 was 15.9 µM (active).

Take `CC(C)C1CCC(Cc2ccc(Cl)cc2)C1(O)Cn1cncn1` (stereo not given): the call was inactive.

With `Nc1ncc([N+](=O)[O-])s1`, the molecule was called inactive.

For `COc1ccc(C=O)cc1`, the molecule was classed as inactive.

`CCOP(=S)(OCC)Oc1ccc(S(C)=O)cc1` (stereo not given): the molecule was called inactive.

For `N#CCCO`, the call was inactive.

Take `Cc1cc(=O)[nH]o1`: the outcome was inactive.

On to `CCC(C)(C)c1ccc(O)c(C(C)(C)CC)c1`, for which the AC50 was 33.4 µM (active).

Regarding `O=C(NCO)NCO`, the molecule was called inactive.

Regarding `N#CN=C(N)N`, the outcome was inactive.

On to `CCCCP(CCCC)CCCC`, for which the molecule was classed as inactive.

Turning to `CCOP(=S)(OCC)SCCS(=O)(=O)CC`, the molecule was classed as inactive.

In the case of `CC(=O)OC(c1ccccc1)C(Cl)(Cl)Cl` (stereo not given), the AC50 is 34.8 µM (active).

`O=C/C=C/c1ccccc1`: the AC50 is 27.8 µM (active).

For `C1CCC(NC2CCCCC2)CC1`, the AC50 is 59.7 µM (active).

On to `Clc1nc(Cl)nc(Cl)n1`, for which the outcome was inactive.

As for `CNC(=O)O/N=C/C(C)(C)S(C)=O` (stereo not given), the result was inactive.

As for `COc1cc2c(cc1OC)[C@@]13CCN4CC5=CCO[C@H]6CC(=O)N2[C@H]1[C@H]6[C@H]5C[C@H]43`, the molecule was classed as inactive.

As for `COc1ccccc1OC`, the molecule was classed as inactive.

`c1ccc(N=NNc2ccccc2)cc1`: the AC50 is 27.1 µM (active).
